# According to PubChem BioAssay AID1963322 (National Center for Advancing Translational Sciences (NCATS), 2024):
# Results filed as inconclusive are left out. Values without a mark were called inactive. Active and inactive are the calls of the source. The call rests on the fitted dose curve.
# Target: cAMP-dependent protein kinase catalytic subunit alpha (Homo sapiens) (UniProt P17612)
# Assay: Protein Kinase A (PKA-HiBiT) SDR gain of signal screen
# Settings: PKA-HiBiT structural dynamics response (SDR), luminescence gain of signal; series mostly up to 32.9 µM; activity change, positive = signal gain: at the top concentration
# Excerpt: National Center for Advancing Translational Sciences (NCATS),
# National Institute of Health (NIH), Maryland
# Discovery and optimization of novel protein-binding ligands underlies many of the methods and applications of biology, drug discovery, clinical diagnostics, and environmental toxicology. Assays for detecting the interaction of, for example, a molecule with a macromolecular target also referred to here as the target of interest (TOI) is dependent on a compatible output technology. Depending on the nature and knowledge surrounding the TOI, whether a receptor, enzyme, regulatory subunit or scaffold, or a sequence-defined nucleic acid folded into a complex tertiary structure, assay strategies can vary widely.
# Here we exploit ligand-biased changes in the structural dynamics of the target protein to control reporter alpha complementation allowing a non-competitive, non-functional, non-separation measure of ligand-target interaction.
# Using a chemical library of >1,200 compounds enriched for scaffolds known to be associated with the inhibition of firefly luciferase (FLuc) activity (PubChem AIDs 2309) we first illustrate and compare the Structural Dynamics Response (SDR) assay vs. the standard functional FLuc enzyme assay (2). Secondly, we show the specificity and sensitivity of the SDR for the Abelson tyrosine kinase (ABL1) compared to the serine/threonine protein kinase A, using an enriched chemical library of 128 compounds selected, in part, for activity annotated with ABL1 kinase activity using the Pharos database (3).
# (1) A. S. Dixon et al., NanoLuc Complementation Reporter Optimized for Accurate Measurement of Protein Interactions in Cells. ACS Chem Biol 11, 400-408 (2016).
# Chemistry & Biology, 19, 1060 - 1072 (2012).
# (3) K. J. Kelleher et al., Pharos 2023: an integrated resource for the understudied human proteome. Nucleic Acids Res 51, D1405-D1416 (2023).
# PROTOCOL TABLE (as described by Inglese J, Shamu CE and Guy RK. 2007)
# SEQUENCE No. (e.g., 1, 2, 3, etc.); […] (e.g., C. elegans, Compounds, Incubation, Read, etc.); VALUE and DESCRIPTION.
# 1. Reagent. Dispense 4 uL PKA-N-HiBiT enzyme per well at a final enzyme concentration of 10 nM in buffer into columns 2-48 of four replicate Greiner 1536-well white,solid bottom high base, medium plates per assay. Dispense respective buffer without enzyme at 4 uL/well in column 1 of assay plates using BioRaptr 2.
# 2. Compounds. Library compounds added at 23 nL/well by pin transfer. DMSO neutral control and H-89 positive control added at 25 nL/well, transfer by Mosquito dispenser.
# 3. Incubation. Incubate enzyme and compounds at room temperature for 30 min, protect from light.
# 4. Reagent. (SDR assay) Add 3 uL/well of Nano-Glo HiBiT reagent (Promega) to assay plates.
# 5. Incubation. (SDR assay) Incubate enzyme solution HiBiT reagent at room temperature for 10 min, protected from light.
# 6. Detector. (SDR assay) Luminescence measured using CCD-based camera (ViewLux) with settings as follows: Exposure, 1 sec; Gain, High; Speed, Slow; Binning, 2X.
SMILES,Potency,"activity change, positive = signal gain [%]"
Cc1[nH]nc2ccc(-c3cncc(OC[C@@H](N)Cc4c[nH]c5ccccc45)c3)cc12,197 nM (active),–
CCNC(=O)C[C@@H]1N=C(c2ccc(Cl)cc2)c2cc(OC)ccc2-n2c(C)nnc21,–,4.6
O=C(NCCCNc1nc(Nc2ccc(N3CCOCC3)cc2)ncc1C1CC1)C1CCC1,–,-1.76
O=[N+]([O-])O[C@H]1CO[C@H]2[C@@H]1OC[C@H]2O[N+](=O)[O-],–,4.6
N#Cc1cn([C@@H]2O[C@H](CO)[C@H](O)[C@@H]2O)c2ncnc(N)c12,–,0.291
C/C(O)=C(\C#N)C(=O)Nc1cc(Br)ccc1Br,–,-82.4
